# Source: PubChem
# MARV entry inh = qHTS for inhibitors of binding or entry into cells for Marburg Virus; Potency, µM (highest dose often 37.8 µM), usual class: inhibitors; Marburg virus pseudotyped entry inhibition, cell reporter; AID 540276, 2011; hit rate 1.8% among 300,000; calls by dose curve; tested in HEK293 cells
# HCV inh = qHTS Assay for Inhibitors of Hepatitis C Virus (HCV); Huh7.5.1 HCVcc-Cre infection, luciferase reporter, 44 h; Potency, µM (highest dose often 41.8 µM), usual class: inhibitors; hit rate 3.4% among 340,000; AID 651820, 2012
#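 After 44 h co-culture of compound, cells and HCVcc-Cre (~0.5 moi), substrate is added for 15 min at room temperature and luciferase measured over 15 sec. Cells were seeded at 1,000/well and pre-cultured 4 h.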
# Lassa entry inh = qHTS for Inhibitors of binding or entry into cells for Lassa Virus. Lassa virus pseudotype entry inhibition, cell reporter. Potency, µM (highest dose often 37.9 µM), most hits filed as inhibitors. hit rate 1.2% among 300,000. AID 540256, 2011; calls by dose curve; tested in HEK293 cells; also: nearly all actives have a fitted effect of over 50% in size
# FMDV antiviral = High Throughput Screening for Foot and Mouth Disease Virus Antivirals; FMDV antiviral cell-based qHTS; Potency, µM (top dose mostly 57.9 µM), usual class: inhibitors; hit rate 1.2% among 410,000; AID 1159524, 2015; calls by dose curve; tested in HEK293T cells; also: read-out not given here; nearly all actives have a fitted effect of over 45% in size
# FBPA Giardia inh = qHTS Assay for Inhibitors of Fructose-1,6-bisphosphate Aldolase from Giardia Lamblia | A8B2U2 | purified Giardia FBPA | Potency, µM (titrated, usually from 59.6 µM), actives largely listed as inhibitors | hit rate 0.71% among 290,000 | AID 2451, 2010; also: nearly all actives have a fitted effect of over 55% in size
# Target sequence (A8B2U2 whole entry, looked up): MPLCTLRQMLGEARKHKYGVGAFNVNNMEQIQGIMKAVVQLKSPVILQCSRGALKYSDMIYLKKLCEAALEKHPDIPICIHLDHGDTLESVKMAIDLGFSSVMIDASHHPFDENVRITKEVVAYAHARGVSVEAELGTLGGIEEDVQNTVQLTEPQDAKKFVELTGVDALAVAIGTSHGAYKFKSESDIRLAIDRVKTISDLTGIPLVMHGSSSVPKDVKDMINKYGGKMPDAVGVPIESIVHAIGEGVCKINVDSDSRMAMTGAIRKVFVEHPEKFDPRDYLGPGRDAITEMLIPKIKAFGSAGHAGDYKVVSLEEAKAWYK
#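 Giardia FBPA (40 nM reagent) was preincubated 10 min at RT with compound (up to 57.5 uM final), then substrate plus GAPDH/TPI/NAD/arsenate coupling system with diaphorase/resazurin was added; resorufin fluorescence (525/598 nm) was read after 20 min.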
# HCMV antiviral = qHTS Assay for inhibitors of the human cytomegalovirus (HCMV) | HFF cells, HCMV-luciferase reporter, 72 h; stronger effect = lower value | activity change, negative = inhibition, % at 57.5 µM | hit rate 4.5% among 410,000 | AID 1259415, 2018; in the data active = activity change below about -60%; inconclusive = no clear call, values can overlap the other calls; inactive = above about -39%
#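 Two-dose cell screen: HFF monolayers treated with compounds and infected with luciferase-expressing HCMV at 1 PFU/cell, 72 h at 37C, then lysed for luciferase measurement.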
# A number is an active result; . = inactive; ? = inconclusive; / = not tested or not shown; ! = not confirmed by another sample; [ ] = dose if it differs, or a comment. An excerpt weighted towards active compounds, which were near 8.3% of everything screened. Unless noted, calls follow the shape of the dose curve; as a rule, active = well fitted curve in the direction sought with a large enough effect; inconclusive = small, poorly fitted or top-dose-only effect, or another doubt; inactive = no such curve, though single readings can be large; an effect the other way counts as inactive or inconclusive.
SMILES,MARV entry inh,HCV inh,Lassa entry inh,FMDV antiviral,FBPA Giardia inh,HCMV antiviral
COc1ccc(CCNC(=O)Cn2c(=O)c3cccn3c3ccc(F)cc32)c(OC)c1,/,/,.,.,/,.
C=CCNC(=S)N/N=C/c1ccc(C)cc1C,?,.,?,.,.,-62
O=C(Nc1ccccc1)c1nc2ccccc2s1,?,.,11µM,.,.,.
COc1cccc(NC(=O)CN2C(=O)NC(Cc3c[nH]c4ccccc34)C2=O)c1 (centres undefined),.,.,.,.,/,.
Cc1cc(C)n(-c2nc(C)c(C)c(=O)n2CC(=O)Nc2ccc([N+](=O)[O-])cc2)n1,/,/,.,.,/,.
CC(C)c1nnc(N2C(=O)c3oc4ccccc4c(=O)c3C2c2ccccc2F)s1 (centres undefined),.,/,.,.,/,.
CC1CC(C)CN(C(=O)c2ccc(S(=O)(=O)N3CC(C)CC(C)C3)cc2)C1 (centres undefined),?,.,?,.,.,-65.0
O=C(Nc1ccc(CN2CCCCC2)cc1)c1sc2ccccc2c1Cl,?,11.2µM,.,.,.,.
Cc1ccc(-c2csc3ncnc(Oc4ccc5c(C)cc(=O)oc5c4)c23)cc1,?,?,?,?,.,?
COC(=O)c1c(C)oc2ccc(NS(=O)(=O)c3cc(OC)ccc3OC)cc12,?,.,?,?,.,-62
COc1ccc(C(=O)NCCN2Cc3ccccc3OC(c3ccsc3)C2)c(OC)n1 (centres undefined),/,/,/,.,/,/
Cc1cccc(-n2cc(-c3ccc([N+](=O)[O-])cc3)[nH]c2=S)c1,.,.,?,.,.,.
Cc1cc(C)c(S(=O)(=O)Nc2ccc(-c3ccc(N4CCCCC4)nn3)cc2)c(C)c1,/,/,.,.,/,.
COc1ccc(CCNc2ncnc3sccc23)cc1OC,?,?,?,28µM,.,-89
COc1c2ccc(OCC/C(C)=C/C(=O)C=C(C)C)cc2nc2occc12,/,.,/,.,/,-101.1
Cn1c(=O)c2c(nc(Br)n2CC(=O)c2cccs2)n(C)c1=O,.,.,.,?,.,.
COCCn1c(C)cc(C(=O)COC(=O)c2c(C)nn(Cc3ccccc3)c2C)c1C,?,?,7.1µM,.,.,.
C[C@@H]1CCCCO[C@H](CN(C)Cc2ccc(C(F)(F)F)cc2)[C@H](C)CN([C@@H](C)CO)C(=O)c2cc(NC(=O)Cc3ccccc3)ccc2O1,/,/,/,?,/,-81
OCCN=C1CCCc2c1[nH]c1ccc(Br)cc21,.,5.6µM,.,.,.,.
CN(C)CCCN(C(=O)c1ccc(S(=O)(=O)N2CCCCC2)cc1)c1nc2cc3c(cc2s1)OCO3,?,?,?,.,.,.
O=c1n(CC2CO2)c(=O)n(CC2CO2)c(=O)n1CC1CO1 (centres undefined),0.45µM,?,?,.,/,-62
O=C(O)CCn1c(=O)c2ccccc2c2ccccc2c1=O,.,.,.,.,.,-101
COC1CCC(OC2CC(C3(C)CCC4(CC(O)C(C)C(C(C)/C=C(\C)C(=O)C(C)CC(C)C(=O)O)O4)O3)OC3(OC(C4OC(O)(CO)C(C)CC4C)CC3C)C2C)OC1C (centres undefined),?,0.316µM,0.316µM,17.8µM,/,-97.6
COc1ccc(-c2noc(N(c3cccc(Cl)c3)c3nc(-c4ccc(OC)c(OC)c4)no3)n2)cc1OC,.,/,.,.,/,.
Cc1cccc(NC(=O)COC(=O)CCCC2=NS(=O)(=O)c3ccccc3N2)c1,.,.,?,.,/,-104!
SMILES,MARV entry inh,HCV inh,Lassa entry inh,FMDV antiviral,FBPA Giardia inh,HCMV antiviral
COc1cc(C2CC(=O)N(Cc3cccc(F)c3)c3ccccc3S2)cc(OC)c1OC (centres undefined),.,/,/,25.1µM,/,-95.4
CN1C(=O)C(C)(C)c2cc(S(=O)(=O)NCc3ccc(C(=O)Nc4ccc(Cl)cc4)cc3)ccc21,/,/,?,32µM,/,?
CC(C)(C)NC(=O)COC(=O)c1ccccc1Oc1ccccc1,.,.,.,.,.,.
Cc1cccc(C(=O)N(Cc2ccco2)Cc2ccccc2F)c1,.,/,.,.,/,.
Cc1cc(Nc2ccccc2)nc(N2CCOCC2)n1,?,10µM,.,.,.,.
Cc1cc(OCC(=O)NC2CC(C)(C)NC(C)(C)C2)c(C)cc1Br,?,10µM,.,.,/,.
COc1ccc(-c2nc3c(C#N)c[nH]n3c2NC2CCCCC2)cc1,.,/,.,.,/,.
CCN(CC)Cc1c(NC(=O)c2ccc(OC)cc2)sc2c1CCCC2,/,/,?,.,/,-89.6
COc1ccc(/C=C2\C(=O)ON=C2c2ccccc2)cc1,?,.,.,35µM,.,.
CC(C)c1ccc(-c2noc(SCC(=O)N3CCCCC3C)n2)cc1 (centres undefined),/,/,.,.,/,.
Cc1cccc(-n2c3nc(=O)n(C)c(=O)c-3cc3c(C)nn(-c4ccccc4)c32)c1C,.,/,.,.,/,.
COc1cccc(CNC(=O)c2c(OC)cc(=O)n3c2CCN(C(=O)c2ccc(C)s2)CC3)c1,/,/,/,.,/,/
CCCCN(CCCC)C(=O)c1cc2c(=O)n3ccccc3nc2s1,.,/,.,.,/,?
CC(=O)Nc1ccc(C(=O)N/N=C/c2ccccc2OC(=O)c2ccc(Cl)cc2)cc1,?,?,.,.,.,.
CCOc1cc(NC(=S)NCCCN(C)C)c(OCC)cc1NC(=O)c1cccs1,?,?,.,.,.,-64
COc1ccc(NC(=O)Cn2c(=O)n(Cc3ccco3)c(=O)c3oc4ccccc4c32)cc1Cl,/,/,.,.,/,.
COc1cccc(NC(=O)C(=O)NCCC2CCCCN2S(=O)(=O)c2ccccc2)c1 (centres undefined),.,3.98µM,?,.,/,.
CCCCCC(=O)N1C[C@H](n2cc(C3CC3)nn2)[C@@H](O)C[C@H]1c1ccc(Cl)cc1,/,/,.,/,/,/
COc1cccc(Cn2c(=O)c(-c3cc(F)cc(F)c3)nc3cnc(N(C)C)nc32)c1,/,/,/,.,.,/
C/C(=N\Nc1nc(C)cc(-c2ccccc2)n1)c1ccc(O)cc1,/,11.2µM,/,.,.,-89.2
c1ccc2c(c1)OCC(CNCC1COc3ccccc3O1)O2 (centres undefined),.,.,.,.,?,.
COc1cc2c(cc1OC)[C@H](C)N(CC1C(=O)O[C@@H]3C[C@@]4(C)CCC[C@H](C)[C@@]45OC5[C@H]13)CC2 (some centres undefined),/,/,/,?,.,/
COc1cccc(NC(=O)CSc2nnc(-c3cc(C)n(-c4ccccc4)c3C)o2)c1,?,.,.,12.6µM,.,/
C/C(=N\NC(=S)NC1CCCCC1)c1c(F)cccc1F,?,?,?,.,.,-79
CC/C=C/[C@@H](c1ccccc1)[C@H](C)C(O)CC(=O)SC(C)(C)C (some centres undefined),/,/,/,/,.,/
C=CCn1c2ccccc2c(=O)c2cc(C#CC3(O)CCCCC3)ccc21,/,10µM,/,.,.,.
O=c1c(-c2ccc(F)cc2)nc2cncnc2n1C1CC1,/,/,/,.,.,/
Cc1ccccc1N1C(=O)NC(=O)/C(=C\c2cc(Br)c(N3CCOCC3)o2)C1=O,?,.,.,16µM,.,.
COc1ccc(-c2nc3c(c(SCC(=O)N4CCCCC4)n2)Cc2c(CO)cnc(C)c2O3)cc1,/,/,.,.,/,.
O=S(=O)(c1cccs1)N1CCN(c2ccnc3cc(Cl)ccc23)CC1,?,?,?,?,.,-60.3
